In PubChem BioAssay (NCI):
About 79,000 compounds went through this panel and 15% of them were active in at least one assay; those are over-represented in the sample as a whole. Values without a mark were called inactive. Calls of active or inactive are those of the source. Rule as the data show it: active = growth inhibition above about 70%; inactive = the rest.

Experiment: NCI Yeast Anticancer Drug Screen. Data for the mlh1 strain (AID 171);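 also: 0% = growth of vehicle-treated control cultures of the same strain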
Settings: S. cerevisiae mlh1 strain growth inhibition; at 100.0 µM; hits give high values
Outline: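 Inhibition values reflect reduced yeast growth in the presence of compound, referenced to vehicle controls, using a strain chosen for its alteration in DNA repair or cell cycle control.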

Row | SMILES | growth inhibition
1 | COc1ccc(/C=C2\CCc3ccccc3C2=O)cc1OC | 91% (active)
2 | O=Cc1ccccc1B(O)O | 99% (active)
3 | O=C(O)[C@H]1[C@@H](C2CCCCC2)O[C@@H](C2CCCCC2)O[C@H]1C(F)(F)F | 3%
4 | CN(NC(=O)/C(=C/C=C/c1ccccc1)NC(=O)c1ccccc1)C1=C(Cl)C(=O)[N+](c2ccccc2)=CC1 | 63%
5 | CCCCOc1ccc(Nc2c3ccccc3nc3ccccc23)cc1 | 74% (active)
6 | N#C/C(=C1C=C/C(=N\O)C(Cl)=C\1)c1ccccc1 | 23%
7 | COc1ccc(C(=O)OCCc2ccccc2)cc1 | 9%
8 | Cc1c2ccncc2c(C)c2c1oc1ccccc12 | 98% (active)
9 | CCCC#CCOC(=O)c1cc([N+](=O)[O-])cc([N+](=O)[O-])c1 | 99% (active)
10 | Nc1nc(Nc2ccccc2)nc(Nc2ccccc2)n1 | 97% (active)
11 | COc1ccc(/C=C2\S/C(=N/Nc3nc(-c4ccccc4)cs3)NC2=O)cc1OC | 88% (active)
12 | CC(O)CN1C(=O)c2cccc3cc([N+](=O)[O-])cc(c23)C1=O (stereo unspecified) | 47%
13 | Cn1c(COc2ccc(/C=N/NC(=O)CCC(=O)N/N=C/c3ccc(OCc4c[n+]5ccccc5n4C)cc3)cc2)c[n+]2ccccc12 | 96% (active)
14 | COC1=C(N=[N+]=[N-])C(=O)c2ncccc2C1=O | 94% (active)
15 | CCN(CC)c1ccc(N=Nc2cc(S(=O)(=O)O)ccc2O)c(O)c1 | -12%
16 | O=C1C(C(O)(C(F)(F)F)C(F)(F)F)CCC1C(O)(C(F)(F)F)C(F)(F)F (stereo unspecified) | 33%
